The panel holds about 83,000 compounds, 20% with a hit somewhere; the sample as a whole holds those more often.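 Cells were grown in 96-well plates and exposed to the test compound at a single concentration for 48 hours; results are reported as percent growth, with values below 10 considered active.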 The source made the active and inactive calls.
Legend:
Assay in all cases: NCI-60 one-dose screen, 48 h (100 = growth as untreated, 0 = no growth, -100 = all killed)
Conditions in all cases: 10 µM
[1] = test system: K-562 leukemia
[2] = test system: MDA-MB-231 breast
[3] = test system: RXF 393 renal
[4] = test system: SF-268 CNS
[5] = test system: SF-295 CNS
[6] = test system: SF-539 CNS
[7] = test system: UACC-257 melanoma
[8] = test system: M14 melanoma
[9] = test system: HCT-15 colon
[10] = test system: MALME-3M melanoma

Measured: growth

CC(=O)c1cc(Br)ccc1O
inactive: [1] 103% | [2] 108% | [3] 109% | [4] 112% | [5] 95.3% | [6] 97.1% | [7] 113% | [8] 104% | [9] 101%

O=C(O)CN1C(=O)c2cccc3cccc(c23)C1=O
inactive: [10] 102% | [2] 85.1% | [4] 122% | [5] 99.7% | [6] 98.7% | [7] 98.2% | [8] 99.6% | [9] 108%

Clc1ccc(/C=C2\CCCC3=C2N=C2SC=NN2C3c2ccc(Cl)cc2)cc1 (stereo not drawn)
inactive: [1] 102% | [2] 104% | [3] 105% | [4] 99.2% | [5] 105% | [6] 106% | [7] 97.1% | [8] 94.9% | [9] 87.3%

CN1CCCNc2c(c(=O)c2=O)NCCCN(C)CCCNc2c(c(=O)c2=O)NCCCN(C)CCCNc2c(c(=O)c2=O)NCCCN(C)CCCNc2c(c(=O)c2=O)NCCCN(C)CCCNc2c(c(=O)c2=O)NCCCN(C)CCCNc2c(c(=O)c2=O)NCCCN(C)CCCNc2c(c(=O)c2=O)NCCC1
active: [4] -16.5% | [6] 6.63%
inactive: [2] 46.5% | [5] 65.9% | [7] 21.2% | [8] 61.1% | [9] 62.4%

O=C(CNC(=O)OCc1ccccc1)NCC(=O)Oc1ccc([N+](=O)[O-])cc1
inactive: [1] 117% | [2] 106% | [3] 117% | [4] 108% | [5] 103% | [6] 104% | [8] 89.5% | [9] 105%

CC1CC(=O)OC(C)C1 (stereo not drawn)
inactive: [10] 98.7% | [2] 113% | [3] 104% | [4] 111% | [5] 94.6% | [6] 98.5% | [7] 111% | [8] 100% | [9] 104%

COc1ccc(C2CC(c3ccc(N(C)C)cc3)=NN2c2ccc(S(N)(=O)=O)cc2)cc1 (stereo not drawn)
inactive: [10] 83% | [2] 67.7% | [3] 63.2% | [4] 59.6% | [5] 35.2% | [6] 114% | [7] 73.7% | [8] 69.2% | [9] 43%

O=C(NN1C(=O)CSC1c1ccc(Cl)cc1)c1cccnc1 (stereo not drawn)
inactive: [10] 88.8% | [2] 156% | [4] 97% | [5] 78.3% | [6] 105% | [7] 112% | [8] 84.1% | [9] 119%

Nc1ncn([C@@H]2O[C@H](CO)[C@@H](O)[C@H]2O)c(=O)n1
inactive: [4] 33.8% | [5] 28.4% | [7] 48% | [8] 19.7% | [9] 22.9%
active: [2] -3.92% | [6] 3.27%

C[N+](C)(C)c1ncnc2nc[nH]c12
inactive: [1] 73.3% | [2] 111% | [4] 102% | [5] 87.8% | [6] 97.6% | [7] 91.5% | [8] 93.8% | [9] 94.2%

CO/N=C(/C(=O)NC1C(=O)N2C(C(=O)O)=C(COC(N)=O)CSC12)c1ccco1 (stereo not drawn)
inactive: [10] 94.3% | [2] 107% | [4] 124% | [5] 105% | [6] 100% | [7] 104% | [8] 102% | [9] 104%

COc1ccc2c(c1)-c1c(c3cc(OC)ccc3n(CCN(C)C)c1=O)C2=O
active: [5] 7.07%
inactive: [1] 18.6% | [2] 36.7% | [3] 25.2% | [4] 22.1% | [6] 37.7% | [7] 18.4% | [8] 24% | [9] 21.9%

COc1cccc(C2C3=C(COC3=O)N(CCO)c3cc(OC)ccc32)c1 (stereo not drawn)
active: [2] 8.33% | [5] -20.3% | [6] -6.71% | [8] 6.29%
inactive: [1] 17.1% | [3] 15.9% | [4] 31.6% | [9] 11.3%

COc1ccc(NC(=O)CSc2nc3ccccc3c(=O)n2CCc2ccccc2)cc1
inactive: [10] 60.3% | [2] 61.5% | [4] 53.7% | [5] 91.5% | [6] 79.5% | [7] 87.9% | [8] 75.3% | [9] 92.1%

CCCCCCCCCCCCCCCCCC(=O)OCCCCCCC
inactive: [10] 115% | [2] 98.7% | [3] 96.4% | [4] 94.9% | [5] 99.9% | [6] 112% | [7] 109% | [8] 108% | [9] 95.5%

Cc1ccc(NC(=O)CSc2nc3ccccc3c(=O)n2CCc2ccccc2)c(C(=O)O)c1
inactive: [2] 90.6% | [4] 104% | [5] 91.8% | [6] 104% | [7] 98.1% | [8] 97.8% | [9] 107%

CN(C)CCOc1nc2ccccc2c2c1-c1ccc(Cl)cc1C2=O
inactive: [2] 14.8%
active: [1] -29.9% | [3] -35.6% | [4] -25.3% | [5] -27.9% | [6] -1.7% | [7] -68% | [8] -83.4% | [9] 5.59%

O=C(NC(Cc1ccc(O)cc1)C(=O)N=Nc1c(O)[nH]c2ccccc12)c1ccccc1 (stereo not drawn)
inactive: [1] 107% | [2] 110% | [3] 108% | [4] 97.8% | [5] 97.4% | [6] 98.3% | [7] 97.5% | [8] 94% | [9] 103%

Nc1ccn(C2CC(O)C(CO)O2)c(=O)n1 (stereo not drawn)
inactive: [1] 99.5% | [2] 115% | [4] 110% | [5] 116% | [6] 98.3% | [7] 113% | [8] 106% | [9] 102%

Oc1[nH]c2ccc(Cl)cc2c1/C=c1/ccc2c(c1)N=C(c1cccs1)N=2
inactive: [1] 30.9% | [2] 91.2% | [3] 49.7% | [5] 41.4% | [6] 81.3% | [7] 48.5% | [8] 77.1% | [9] 55.4%

COc1cc([C@@H]2c3cc4c(cc3C(Br)[C@H]3COC(=O)[C@H]23)OCO4)cc(OC)c1OC (stereo partly drawn)
inactive: [10] 31.5% | [7] 16.2%
active: [2] -5.49% | [4] -29.9% | [5] -15.4% | [6] -44.5% | [8] -8.65% | [9] -3.53%

CN(C)CCS(=O)(=O)CCN(C)C
inactive: [10] 117% | [2] 88.5% | [3] 99.2% | [4] 107% | [5] 110% | [6] 100% | [7] 110% | [8] 96.7% | [9] 103%

CCN1CCC2(CC1)OC(c1ccccc1)C(c1ccccc1)O2 (stereo not drawn)
inactive: [1] 88.2% | [2] 122% | [3] 109% | [4] 108% | [5] 111% | [6] 116% | [7] 116% | [8] 112% | [9] 106%

O=c1c2ccccc2nc(SCCN2CCCCC2)n1CCc1ccccc1
inactive: [2] 66.5% | [4] 101% | [5] 87.5% | [6] 90.2% | [7] 95.9% | [8] 103% | [9] 80.7%

C=C(C(=O)c1ccccc1)C(NC(C)(C)C)c1ccccc1 (stereo not drawn)
active: [1] 4.27% | [2] -11.3% | [3] -56.1% | [4] 7.85% | [6] -24.1% | [7] -15.3% | [8] -33.6% | [9] -48.7%
inactive: [5] 110%

COc1ccc2c(c1)sc1nc(-c3ccccc3)c(-c3ccsc3)n12
active: [3] -13.3% | [5] -20% | [6] 2.07%
inactive: [1] 13.8% | [2] 52.3% | [4] 54.3% | [7] 39.7% | [8] 15.6% | [9] 30.5%

CCc1ccc2c(c1)N(CCO)C1=C(C(=O)OC1)C2c1ccccc1 (stereo not drawn)
inactive: [1] 49.1% | [2] 103% | [3] 94.3% | [4] 106% | [5] 86% | [6] 103% | [8] 78.9% | [9] 71.6%

O=C(/C(=C/c1ccccc1)CN1CCCCC1)c1ccccc1
active: [1] 2.9% | [2] -24.8% | [3] -77.6% | [4] -9.79% | [6] -43.4% | [7] -0.832% | [8] -48.4% | [9] -40.6%
inactive: [5] 38.6%

O=C1OCC2=C1C(c1cccc(Br)c1)c1cc3c(cc1N2CCO)CCC3 (stereo not drawn)
active: [2] -13% | [5] -9.25% | [6] -1.5% | [9] 8.3%
inactive: [1] 19.4% | [3] 29.5% | [4] 14.4% | [8] 12.8%

CC(=O)c1cc(Cl)ccc1O
inactive: [1] 103% | [2] 100% | [3] 106% | [4] 104% | [5] 94.1% | [6] 89.1% | [7] 110% | [8] 106% | [9] 98.9%

c1ccc(C(NC2CC3CCC2C3)c2ccccc2)cc1 (stereo not drawn)
inactive: [1] 92.8% | [2] 96.1% | [3] 102% | [4] 105% | [5] 94.7% | [6] 111% | [7] 102% | [8] 93.1% | [9] 97.6%

Clc1ccccc1N=Cc1ccc2c(c1)OCO2
inactive: [1] 87.1% | [2] 94.4% | [3] 106% | [4] 107% | [5] 102% | [6] 112% | [7] 104% | [8] 103% | [9] 100%
